Reference: the supplement of paper PMC10849652
Targets with a hit are over-represented here; the source holds about 8,800 in all. About 0.5% of all pairs of compound and target were hits.

Assays:
Experiment in all cases: log2 fold change, soluble protein after heating vs DMSO (PISA); higher = thermal stabilisation; K562 lysate, 10 uM; active = over 0.2 and 3.5 SD of the protein, either way, in both replicates (recomputed)
lapatinib = compound: CS(=O)(=O)CCNCc1ccc(-c2ccc3ncnc(Nc4ccc(OCc5cccc(F)c5)c(Cl)c4)c3c2)o1 [lapatinib]
In short: (§1)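 Values give the log-two fold change in thermal stability against solvent controls, from duplicates. Crude K562 extract at 1 mg/mL protein, made by dounce homogenisation in PBS pH 7.4 with 1 mM MgCl2, was treated with 10 μM compound for 30 min. After 3 min heating across 48°C-58°C, aliquots were pooled, adjusted to 0.5% NP-40 at 4°C and centrifuged at 21,000xg for 90 min. The supernatant was measured by TMTpro 16plex LC-MS/MS with channel sums equalised.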

pictilisib = compound: CS(=O)(=O)N1CCN(Cc2cc3nc(-c4cccc5[nH]ncc45)nc(N4CCOCC4)c3s2)CC1 [pictilisib]
In short: as §1

crizotinib = compound: C[C@@H](Oc1cc(-c2cnn(C3CCNCC3)c2)cnc1N)c1c(Cl)ccc(F)c1Cl [crizotinib]
In short: as §1

[1] = compound: C[C@H](C1=CC=C(C=C1)C(=O)NC2=C3C=CNC3=NC=C2)N
In short: as §1

duvelisib = compound: C[C@H](Nc1ncnc2nc[nH]c12)c1cc2cccc(Cl)c2c(=O)n1-c1ccccc1 [duvelisib]
In short: as §1

gandotinib = compound: Cc1cc(Nc2cc(CN3CCOCC3)c3nc(C)c(Cc4ccc(Cl)cc4F)n3n2)n[nH]1 [gandotinib]
In short: as §1

tozasertib = compound: Cc1cc(Nc2cc(N3CCN(C)CC3)nc(Sc3ccc(NC(=O)C4CC4)cc3)n2)n[nH]1 [tozasertib]
In short: as §1

doramapimod = compound: Cc1ccc(-n2nc(C(C)(C)C)cc2NC(=O)Nc2ccc(OCCN3CCOCC3)c3ccccc23)cc1 [doramapimod]
In short: as §1

bafetinib = compound: Cc1ccc(NC(=O)c2ccc(CN3CC[C@H](N(C)C)C3)c(C(F)(F)F)c2)cc1Nc1nccc(-c2cncnc2)n1 [bafetinib]
In short: as §1

[2] = compound: Cc1cccc(CC(=O)N2CCc3c2ccc(-c2cn(C)c4ncnc(N)c24)c3F)n1
In short: as §1

nilotinib = compound: Cc1cn(-c2cc(NC(=O)c3ccc(C)c(Nc4nccc(-c5cccnc5)n4)c3)cc(C(F)(F)F)c2)cn1 [nilotinib]
In short: as §1

[3] = compound: Cc1nc(Nc2n[nH]c3c2CN(C(=O)N[C@H](CN(C)C)c2ccccc2)C3(C)C)c2sccc2n1
In short: as §1

dasatinib = compound: Cc1nc(Nc2ncc(C(=O)Nc3c(C)cccc3Cl)s2)cc(N2CCN(CCO)CC2)n1 [dasatinib]
In short: as §1

[4] = compound: Cc1ncc(-c2ccnc(Nc3ccc(S(C)(=O)=O)cc3)n2)n1C(C)C
In short: as §1

[5] = compound: Cn1cc(-c2ccc3c(c2)CCN3C(=O)Cc2cccc(C(F)(F)F)c2)c2c(N)ncnc21
In short: as §1

quisinostat = compound: Cn1cc(CNCC2CCN(c3ncc(C(=O)NO)cn3)CC2)c2ccccc21 [quisinostat]
In short: as §1

tipifarnib = compound: Cn1cncc1[C@@](N)(c1ccc(Cl)cc1)c1ccc2c(c1)c(-c1cccc(Cl)c1)cc(=O)n2C [tipifarnib]
In short: as §1

[6] = compound: NC(=O)Nc1cc(-c2cccc(F)c2)sc1C(=O)N[C@H]1CCCNC1
In short: as §1

[7] = compound: NC(=O)c1cnc(N[C@@H]2CCCC[C@@H]2N)nc1Nc1cccc(-n2nccn2)c1
In short: as §1

[8] = compound: NC1(c2ccc(-c3nc4ccn5c(=O)[nH]nc5c4cc3-c3ccccc3)cc2)CCC1
In short: as §1

Measured: log2 fold change

COMT (UniProt P21964)
UniProt P21964, sequence (P21964 whole entry, looked up): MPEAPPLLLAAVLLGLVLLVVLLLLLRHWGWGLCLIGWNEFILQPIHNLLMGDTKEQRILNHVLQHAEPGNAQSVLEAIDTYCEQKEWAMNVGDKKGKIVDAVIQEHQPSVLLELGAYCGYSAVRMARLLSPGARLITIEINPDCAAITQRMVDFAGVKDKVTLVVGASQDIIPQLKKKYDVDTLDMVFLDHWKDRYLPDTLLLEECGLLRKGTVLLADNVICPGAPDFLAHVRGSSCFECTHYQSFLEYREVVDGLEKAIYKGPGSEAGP
inactive: lapatinib -0.006 | pictilisib -0.007 | crizotinib 0.019 | [1] -0.052 | duvelisib -0.015 | gandotinib -0.008 | tozasertib -0.008 | doramapimod 0.038 | bafetinib 0.012 | [2] 0.01 | nilotinib -0.007 | [3] -0.029 | dasatinib -0.02 | [4] -0.018 | [5] 0.02 | quisinostat -0.08 | tipifarnib 0.013 | [6] 0.028 | [7] 0.005 | [8] 0.009

CLASP2 isoform 3 (UniProt O75122)
inactive: lapatinib -0.008 | crizotinib -0.018 | [1] -0.172 | duvelisib -0.015 | gandotinib 0.077 | tozasertib 0.015 | doramapimod 0.041 | bafetinib -0.021 | nilotinib 0.013 | [3] -0.004 | dasatinib -0.024 | [4] 0.02 | [5] 0.021 | quisinostat -0.042 | tipifarnib -0.063 | [6] -0.07 | [7] -0.007 | [8] 0.032
active: [2] 0.247

CSNK2A1 (UniProt P68400)
UniProt P68400, sequence (P68400 whole entry, looked up): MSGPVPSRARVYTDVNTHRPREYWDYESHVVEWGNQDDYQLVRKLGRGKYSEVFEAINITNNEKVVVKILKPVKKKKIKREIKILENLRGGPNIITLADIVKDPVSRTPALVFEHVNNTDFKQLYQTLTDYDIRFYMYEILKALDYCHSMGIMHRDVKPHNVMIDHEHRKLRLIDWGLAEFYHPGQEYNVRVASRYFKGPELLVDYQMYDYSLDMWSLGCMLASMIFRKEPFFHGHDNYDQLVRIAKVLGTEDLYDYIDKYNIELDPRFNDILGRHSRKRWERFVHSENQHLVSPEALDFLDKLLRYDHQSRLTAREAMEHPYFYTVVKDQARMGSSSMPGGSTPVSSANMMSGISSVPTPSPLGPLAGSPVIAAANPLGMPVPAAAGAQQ
inactive: lapatinib -0.038 | pictilisib 0.016 | crizotinib 0.007 | [1] -0.021 | duvelisib -0.002 | gandotinib -0.007 | tozasertib -0.006 | doramapimod -0.003 | bafetinib 0.027 | [2] -0.018 | nilotinib -0.022 | [3] 0.061 | dasatinib 0 | [4] 0.058 | [5] -0.029 | quisinostat 0.049 | tipifarnib -0.013 | [6] 0.019 | [7] 0.003 | [8] -0.068

CLIP1 isoform 1 (UniProt P30622)
UniProt P30622, sequence (P30622 whole entry, looked up): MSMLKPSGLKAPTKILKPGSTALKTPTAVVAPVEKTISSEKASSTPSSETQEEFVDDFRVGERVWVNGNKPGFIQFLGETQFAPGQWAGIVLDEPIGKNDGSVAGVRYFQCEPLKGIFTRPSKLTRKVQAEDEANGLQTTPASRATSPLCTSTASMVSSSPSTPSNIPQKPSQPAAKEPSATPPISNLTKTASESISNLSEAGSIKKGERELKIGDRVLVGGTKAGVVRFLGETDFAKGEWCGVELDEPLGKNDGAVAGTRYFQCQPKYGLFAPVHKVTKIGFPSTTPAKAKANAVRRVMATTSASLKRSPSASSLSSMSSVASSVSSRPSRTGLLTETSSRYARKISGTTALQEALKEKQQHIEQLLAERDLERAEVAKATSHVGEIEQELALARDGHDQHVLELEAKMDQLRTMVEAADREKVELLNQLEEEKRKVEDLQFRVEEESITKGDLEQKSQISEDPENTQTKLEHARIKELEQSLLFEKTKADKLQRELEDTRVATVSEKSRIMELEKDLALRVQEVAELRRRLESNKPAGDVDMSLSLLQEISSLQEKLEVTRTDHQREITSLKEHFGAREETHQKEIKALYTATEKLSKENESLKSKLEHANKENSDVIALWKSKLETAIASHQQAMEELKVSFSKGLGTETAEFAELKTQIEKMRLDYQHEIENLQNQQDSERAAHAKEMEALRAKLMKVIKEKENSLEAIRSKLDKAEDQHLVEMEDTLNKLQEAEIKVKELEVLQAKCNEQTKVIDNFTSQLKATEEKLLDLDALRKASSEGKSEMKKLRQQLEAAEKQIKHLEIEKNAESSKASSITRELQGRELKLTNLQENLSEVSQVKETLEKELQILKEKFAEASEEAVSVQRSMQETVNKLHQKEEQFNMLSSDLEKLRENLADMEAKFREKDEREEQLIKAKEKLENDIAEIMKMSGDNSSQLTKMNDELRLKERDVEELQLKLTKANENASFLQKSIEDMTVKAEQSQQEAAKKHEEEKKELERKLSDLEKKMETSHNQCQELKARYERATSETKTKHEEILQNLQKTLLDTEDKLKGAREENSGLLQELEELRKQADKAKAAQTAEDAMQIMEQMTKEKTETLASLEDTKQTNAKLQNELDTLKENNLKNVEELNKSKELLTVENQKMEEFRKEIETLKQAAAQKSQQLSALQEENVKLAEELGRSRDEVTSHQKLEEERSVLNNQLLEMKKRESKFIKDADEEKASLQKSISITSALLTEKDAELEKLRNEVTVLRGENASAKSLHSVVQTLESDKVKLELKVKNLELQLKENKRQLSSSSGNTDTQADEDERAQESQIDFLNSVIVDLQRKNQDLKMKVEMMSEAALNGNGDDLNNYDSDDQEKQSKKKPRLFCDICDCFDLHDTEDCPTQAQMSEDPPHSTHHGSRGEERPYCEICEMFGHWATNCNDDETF
inactive: lapatinib 0.006 | crizotinib 0.023 | [1] -0.023 | duvelisib 0.004 | gandotinib 0.036 | tozasertib 0.001 | doramapimod 0.011 | bafetinib -0.003 | [2] -0.01 | nilotinib -0.01 | [3] 0.01 | dasatinib 0.022 | [4] 0.013 | [5] 0.001 | quisinostat 0.008 | tipifarnib 0.002 | [6] -0.004 | [7] -0.002 | [8] -0.002

CNTN4 (UniProt Q8IWV2)
inactive: lapatinib -0.052 | pictilisib -0.066 | crizotinib -0.268 | [1] -0.432 | gandotinib 0.545 | tozasertib -0.182 | doramapimod -0.067 | bafetinib -0.145 | [2] 0.484 | nilotinib 0.127 | [3] -0.06 | [4] 0.306 | tipifarnib -0.006 | [6] 0.151 | [7] 0.072 | [8] -0.024
active: quisinostat -0.561

DONSON (UniProt Q9NYP3)
UniProt Q9NYP3, sequence (Q9NYP3 whole entry, looked up): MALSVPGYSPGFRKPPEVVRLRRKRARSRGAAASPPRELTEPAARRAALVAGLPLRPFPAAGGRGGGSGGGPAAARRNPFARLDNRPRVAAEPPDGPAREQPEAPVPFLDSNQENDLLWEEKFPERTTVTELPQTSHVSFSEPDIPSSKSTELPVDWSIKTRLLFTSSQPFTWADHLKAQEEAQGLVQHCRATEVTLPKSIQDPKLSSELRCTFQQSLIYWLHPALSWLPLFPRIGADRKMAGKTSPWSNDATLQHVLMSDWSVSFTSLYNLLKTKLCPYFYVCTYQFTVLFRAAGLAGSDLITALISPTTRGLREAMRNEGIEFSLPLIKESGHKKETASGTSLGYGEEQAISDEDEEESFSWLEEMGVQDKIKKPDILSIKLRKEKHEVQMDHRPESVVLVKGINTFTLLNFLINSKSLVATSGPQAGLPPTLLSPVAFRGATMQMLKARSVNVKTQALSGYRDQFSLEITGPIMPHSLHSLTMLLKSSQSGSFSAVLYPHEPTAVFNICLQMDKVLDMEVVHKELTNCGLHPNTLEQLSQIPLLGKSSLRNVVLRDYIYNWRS
inactive: lapatinib -0.012 | pictilisib -0.019 | crizotinib -0.012 | [1] -0.32 | duvelisib 0.007 | gandotinib 0.196 | doramapimod 0.07 | bafetinib -0.033 | [2] -0.157 | nilotinib 0.035 | [3] 0.004 | dasatinib -0.031 | [4] 0.066 | [5] -0.035 | quisinostat -0.051 | tipifarnib -0.024 | [6] -0.003 | [7] -0.022 | [8] 0.082

CLCN3 isoform 2 (UniProt P51790)
UniProt P51790, sequence (P51790 whole entry, looked up): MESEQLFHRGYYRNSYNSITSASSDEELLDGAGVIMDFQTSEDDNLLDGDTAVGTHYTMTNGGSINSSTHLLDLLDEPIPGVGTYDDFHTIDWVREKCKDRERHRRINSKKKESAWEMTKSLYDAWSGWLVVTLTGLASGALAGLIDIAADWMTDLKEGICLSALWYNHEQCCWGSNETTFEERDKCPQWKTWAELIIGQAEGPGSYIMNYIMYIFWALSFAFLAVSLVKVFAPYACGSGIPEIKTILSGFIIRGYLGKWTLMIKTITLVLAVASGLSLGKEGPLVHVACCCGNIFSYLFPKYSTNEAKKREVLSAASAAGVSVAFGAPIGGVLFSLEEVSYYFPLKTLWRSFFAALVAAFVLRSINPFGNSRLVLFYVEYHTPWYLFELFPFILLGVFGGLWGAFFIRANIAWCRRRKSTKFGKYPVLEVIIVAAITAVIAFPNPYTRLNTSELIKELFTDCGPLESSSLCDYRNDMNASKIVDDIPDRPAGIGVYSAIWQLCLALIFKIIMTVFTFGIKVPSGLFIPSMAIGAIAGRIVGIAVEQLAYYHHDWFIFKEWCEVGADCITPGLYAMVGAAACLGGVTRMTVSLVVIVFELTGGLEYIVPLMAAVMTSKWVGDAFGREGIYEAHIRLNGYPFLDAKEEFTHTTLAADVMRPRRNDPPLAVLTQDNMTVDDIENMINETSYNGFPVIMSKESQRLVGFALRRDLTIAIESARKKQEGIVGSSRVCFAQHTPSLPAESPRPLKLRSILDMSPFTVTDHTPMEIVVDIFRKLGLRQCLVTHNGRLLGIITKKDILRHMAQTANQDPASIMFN
inactive: lapatinib 0.047 | crizotinib -0.047 | [1] -0.075 | duvelisib 0.034 | gandotinib -0.018 | tozasertib -0.011 | doramapimod 0.026 | bafetinib -0.005 | [2] 0.024 | nilotinib 0.017 | [3] -0.018 | dasatinib -0.012 | [4] 0.006 | [5] -0.008 | quisinostat 0.01 | tipifarnib -0.012 | [6] 0.04 | [7] 0.022 | [8] 0.024

CNIH4 (UniProt Q9P003)
UniProt Q9P003, sequence (Q9P003 whole entry, looked up): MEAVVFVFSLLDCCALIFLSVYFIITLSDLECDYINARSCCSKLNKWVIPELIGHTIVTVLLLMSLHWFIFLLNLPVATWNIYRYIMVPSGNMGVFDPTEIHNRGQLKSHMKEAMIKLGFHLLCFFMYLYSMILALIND
active: tipifarnib -0.515
inactive: lapatinib 0.005 | pictilisib -0.139 | crizotinib -0.055 | duvelisib 0.092 | tozasertib -0.06 | doramapimod -0.082 | bafetinib -0.248 | nilotinib 0.074 | [3] -0.327 | dasatinib 0.132 | [4] -0.12 | [5] 0.063 | quisinostat -0.068 | [6] 0.088 | [7] 0.076 | [8] -0.136

CLCN3 (UniProt P51790)
inactive: lapatinib 0.004 | crizotinib 0.014 | [1] -0.09 | duvelisib -0.017 | gandotinib -0.106 | tozasertib -0.008 | doramapimod 0.033 | bafetinib -0.004 | [2] 0.13 | nilotinib 0.15 | [3] -0.043 | dasatinib -0.033 | [4] 0.117 | [5] 0.046 | quisinostat 0.056 | tipifarnib -0.097 | [6] -0.064 | [7] -0.002 | [8] 0.071

DPY19L3 (UniProt Q6ZPD9)
active: [8] -0.683
inactive: lapatinib -0.077 | pictilisib -0.268 | crizotinib -0.107 | tozasertib 0.057 | doramapimod -0.081 | bafetinib -0.113 | quisinostat -0.103 | [6] 0.034 | [7] 0.045

CLPB isoform 2 (UniProt Q9H078)
UniProt Q9H078, sequence (Q9H078 whole entry, looked up): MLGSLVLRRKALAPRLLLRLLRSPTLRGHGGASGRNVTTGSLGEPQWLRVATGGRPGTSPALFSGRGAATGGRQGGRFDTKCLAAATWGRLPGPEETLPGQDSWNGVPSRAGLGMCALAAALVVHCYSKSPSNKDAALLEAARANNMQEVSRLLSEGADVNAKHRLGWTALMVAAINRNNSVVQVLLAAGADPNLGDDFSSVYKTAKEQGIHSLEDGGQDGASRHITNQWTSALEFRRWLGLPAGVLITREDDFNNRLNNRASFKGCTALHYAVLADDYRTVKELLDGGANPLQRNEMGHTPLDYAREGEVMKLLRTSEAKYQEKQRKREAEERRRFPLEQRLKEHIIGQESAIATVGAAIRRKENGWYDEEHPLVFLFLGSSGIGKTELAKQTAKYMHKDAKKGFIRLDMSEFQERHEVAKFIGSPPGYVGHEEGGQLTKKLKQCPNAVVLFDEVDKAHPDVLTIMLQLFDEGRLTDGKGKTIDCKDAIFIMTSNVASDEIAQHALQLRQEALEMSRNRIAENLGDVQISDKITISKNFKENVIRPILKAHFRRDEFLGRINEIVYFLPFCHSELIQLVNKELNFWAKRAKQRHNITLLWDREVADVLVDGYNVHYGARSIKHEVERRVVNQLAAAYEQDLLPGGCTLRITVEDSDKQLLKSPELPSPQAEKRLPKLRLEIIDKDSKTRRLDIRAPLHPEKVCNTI
inactive: lapatinib -0.034 | crizotinib -0.03 | [1] 0.024 | duvelisib -0.015 | gandotinib -0.093 | tozasertib 0.046 | doramapimod -0.01 | bafetinib -0.072 | [2] 0.039 | nilotinib -0.011 | [3] -0.003 | dasatinib 0.076 | [4] -0.03 | [5] 0.018 | quisinostat 0.008 | tipifarnib -0.004 | [6] 0.005 | [7] 0.031 | [8] -0.016

DHCR7 (UniProt Q9UBM7)
UniProt Q9UBM7, sequence (Q9UBM7 whole entry, looked up): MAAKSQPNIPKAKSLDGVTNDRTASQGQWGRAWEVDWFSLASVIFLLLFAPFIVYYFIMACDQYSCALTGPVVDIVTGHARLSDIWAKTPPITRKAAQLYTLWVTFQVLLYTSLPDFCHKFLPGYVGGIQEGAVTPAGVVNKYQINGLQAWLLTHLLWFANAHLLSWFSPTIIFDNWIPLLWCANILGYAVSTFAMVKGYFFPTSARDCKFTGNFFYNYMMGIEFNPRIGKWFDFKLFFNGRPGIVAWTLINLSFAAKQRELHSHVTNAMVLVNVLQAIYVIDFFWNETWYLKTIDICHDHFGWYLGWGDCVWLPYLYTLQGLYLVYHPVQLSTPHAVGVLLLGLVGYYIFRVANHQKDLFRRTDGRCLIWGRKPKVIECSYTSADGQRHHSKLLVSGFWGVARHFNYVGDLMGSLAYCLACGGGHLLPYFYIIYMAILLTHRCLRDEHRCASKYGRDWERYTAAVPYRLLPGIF
active: gandotinib -0.215
inactive: lapatinib -0.092 | pictilisib -0.039 | crizotinib -0.103 | [1] -0.024 | duvelisib 0.067 | tozasertib -0.01 | doramapimod 0.002 | bafetinib 0.024 | [2] 0.013 | nilotinib -0.013 | [3] 0.016 | dasatinib 0.011 | [4] 0 | [5] 0.013 | quisinostat 0.234 | tipifarnib 0.015 | [6] 0.029 | [7] 0.008 | [8] 0.047
